Measurements as given in the antibiotic and cytotoxicity screens of Wong et al. (2023).
The whole screen tested about 39,000 compounds, of which about 1,500 (3.8%) were called active. The list comes from a sample in which actives are over-represented; it also holds similar structures and randomly drawn compounds.

test system: HSkMC (human skeletal muscle cells); test: cytotoxicity call (relative viability < 0.9); conditions: 10 µM

Compound | cytotoxicity call
C[C@H]1CN([C@@H](C)CO)C(=O)c2cccc(NS(=O)(=O)c3cccs3)c2O[C@H]1CN(C)S(=O)(=O)c1cccs1 | inactive
C[C@H](CO)N1C[C@H](C)[C@@H](CN(C)S(=O)(=O)c2ccc(Oc3ccccc3)cc2)OCc2cn(nn2)CCCC1=O | inactive
COCC#Cc1cnc2c(c1)C(=O)N([C@H](C)CO)C[C@H](C)[C@H](CN(C)C(=O)Nc1ccccc1OC)O2 | inactive
CCCC[P+](CCCC)(CCCC)Cc1ccc(NC(=O)[C@@H](Cc2ccc3ccccc3c2)N=C(NC2CCCCC2)NC2CCCCC2)cc1 | active
Nc1ccn([C@H]2O[C@@H](CO)[C@@H](O)[C@@H]2O)c(=O)n1 | inactive
Cc1noc(C)c1NC(=O)Nc1cccc2c1O[C@@H](CN(C)C(=O)NC(C)C)[C@@H](C)CN([C@H](C)CO)C2=O | inactive
C[C@@H]1CN([C@H](C)CO)C(=O)c2cc(/C=C/c3ccccc3)cnc2O[C@H]1CN(C)C(=O)c1cnccn1 | inactive
COc1ccc(NC(=O)Nc2ccc3c(c2)C(=O)N([C@H](C)CO)C[C@H](C)[C@H](CN(C)Cc2ccc(C(F)(F)F)cc2)O3)cc1 | inactive
C[C@@H]1CN([C@H](C)CO)C(=O)c2cccc(NC(=O)Nc3ccc(C(F)(F)F)cc3)c2O[C@@H]1CN(C)C(=O)Nc1ccccc1 | active
C[C@H]1CN([C@@H](C)CO)C(=O)Cc2cc(NS(=O)(=O)c3ccc(F)cc3)ccc2O[C@H]1CN(C)Cc1ccc(Cl)c(Cl)c1 | inactive
C[C@@H]1CN([C@H](C)CO)C(=O)Cc2cc(NS(=O)(=O)c3ccccc3)ccc2O[C@H]1CN(C)Cc1ccc(Cl)c(Cl)c1 | active
CN1CCN(C(=O)C[C@H]2C[C@H]3c4cc(NC(=O)c5ccc6c(c5)OCO6)ccc4O[C@H]3[C@@H](CO)O2)CC1 | inactive
Cc1ccc(C(=O)Nc2ccc(S(=O)(=O)O)c3cc(S(=O)(=O)O)cc(S(=O)(=O)O)c23)cc1NC(=O)c1cccc(NC(=O)Nc2cccc(C(=O)Nc3cc(C(=O)Nc4ccc(S(=O)(=O)O)c5cc(S(=O)(=O)O)cc(S(=O)(=O)O)c45)ccc3C)c2)c1 | inactive
C[C@@H]1CN([C@H](C)CO)C(=O)c2cc(NC(=O)Nc3ccccc3)ccc2O[C@@H](C)CCCCO[C@H]1CN(C)Cc1ccc(Cl)c(Cl)c1 | active
C[C@H]1CCCCO[C@@H](CN(C)S(=O)(=O)c2ccc(F)cc2)[C@@H](C)CN([C@@H](C)CO)C(=O)c2cc(NS(=O)(=O)c3cn(C)cn3)ccc2O1 | inactive
O=C(C[C@@H]1C[C@@H]2c3cc(NC(=O)Nc4ccccc4F)ccc3O[C@@H]2[C@@H](CO)O1)NCc1ccc(Oc2ccccc2)cc1 | inactive
C[C@@H]1CN([C@H](C)CO)C(=O)c2cc(NC(=O)CCC(F)(F)F)ccc2O[C@@H](C)CCCCO[C@H]1CN(C)Cc1ccc(Cl)c(Cl)c1 | active
COc1ccc(S(=O)(=O)N(C)C[C@@H]2OCCCC[C@H](C)Oc3ccc(NC(=O)CCC(F)(F)F)cc3C(=O)N([C@H](C)CO)C[C@H]2C)cc1 | inactive
CCOC(=O)c1c(CN2CCN(c3ccccc3)CC2)n(-c2ccccc2)c2cc(Br)c(O)cc12 | active
COc1ccc(CN(C)C[C@@H]2Oc3ccc(NC(=O)Nc4ccc(C(F)(F)F)cc4)cc3C(=O)N([C@@H](C)CO)C[C@H]2C)cc1 | active

Compound | cytotoxicity call
COc1ccc(NC(=O)N(C)C[C@@H]2OCCCC[C@H](C)Oc3ccc(NS(=O)(=O)c4ccc(F)cc4)cc3C(=O)N([C@H](C)CO)C[C@H]2C)cc1 | inactive
C[C@@H]1CN([C@H](C)CO)C(=O)c2cc(NS(=O)(=O)c3ccc(Cl)cc3)ccc2O[C@@H](C)CCCCO[C@H]1CN(C)Cc1ccc(C(F)(F)F)cc1 | active
C[C@@H]1CN([C@H](C)CO)C(=O)Cc2cc(NC(=O)Cn3cnnn3)ccc2O[C@@H]1CN(C)Cc1ccccc1 | inactive
C[C@@H]1CCCCO[C@H](CN(C)Cc2ccc(C(F)(F)F)cc2)[C@@H](C)CN([C@@H](C)CO)C(=O)c2cc(NC(=O)Nc3ccc(C(F)(F)F)cc3)ccc2O1 | inactive
C[C@@H]1CN([C@H](C)CO)C(=O)Cc2cc(NC(=O)Nc3ccc(C(F)(F)F)cc3)ccc2O[C@@H]1CN(C)Cc1ccc(C(=O)O)cc1 | inactive
COc1ccc(NC(=O)N(C)C[C@@H]2Oc3ncc(C#C[C@H](C)O)cc3C(=O)N([C@H](C)CO)C[C@@H]2C)cc1 | inactive
CC=Cc1ccc2n(c1=O)C[C@H]1[C@H](CO)[C@@H](C(=O)NC3CCC3)[C@@H]2N1S(=O)(=O)c1cn(C)cn1 | inactive
C[C@@H]1CN([C@H](C)CO)S(=O)(=O)c2ccc(-c3cccnc3)cc2O[C@H]1CN(C)C(=O)NC1CCCC1 | inactive
Nc1cc(Cl)ncn1 | inactive
COC(=O)C(CC#Cc1ccc2c(c1)[C@]1(C(=O)N2)[C@H](c2ccc(OCCO)cc2)N2[C@H](c3ccccc3)[C@H](c3ccccc3)OC(=O)[C@H]2[C@@H]1C(=O)N1CCc2cc(OC)c(OC)cc2C1)C(=O)OC | inactive
COCC(=O)Nc1ccc2c(c1)OC[C@H](C)N(Cc1cccc(F)c1)C[C@H](C)[C@@H](OC)CN(C)C2=O | inactive
C[C@H](CO)N1C[C@H](C)[C@H](CN(C)Cc2ccc(C(F)(F)F)cc2)Oc2ccc(NC(=O)Nc3ccc(F)cc3)cc2C1=O | inactive
C[C@@H](NC(=O)C[C@@H]1CC[C@H](NC(=O)CN2CCOCC2)[C@@H](CO)O1)c1ccccc1 | inactive
C=CCOC(=O)[C@H]1[C@@H]2C(=O)O[C@@H](c3ccccc3)[C@@H](c3ccccc3)N2[C@@H](c2ccc(OCCOC(=O)[C@H]3C[C@H]4C(=O)NCC(=O)N4[C@H]3c3ccc(O)cc3)cc2)[C@]12C(=O)Nc1ccc(I)cc12 | inactive
O=C(Cc1ccncc1)NCC[C@H]1CC[C@H](NC(=O)C2CCOCC2)[C@H](CO)O1 | inactive
O=C(C[C@@H]1CC[C@@H]2[C@H](COC[C@@H](O)CN2S(=O)(=O)c2ccccc2)O1)N[C@@H]1CCN(Cc2ccccc2)C1 | inactive
COc1cccc(C#Cc2ccc([C@@H]3[C@H](CO)N4C(=O)CN(S(=O)(=O)c5ccccc5C)C[C@@H]34)cc2)c1 | inactive
C[C@H]1CN([C@@H](C)CO)C(=O)c2cc(NC(=O)Nc3ccccc3)ccc2O[C@H]1CN(C)Cc1ccc(Oc2ccccc2)cc1 | inactive
C[C@H](CO)N1C[C@H](C)[C@@H](CN(C)C(=O)CCCN(C)C)OCCCC[C@H](C)Oc2ccc(NS(=O)(=O)c3cn(C)cn3)cc2C1=O | inactive
CC=C(C)C(=O)O[C@H]1[C@H](OC(C)=O)[C@]2(CO)[C@H](O)C[C@]3(C)C(=CC[C@@H]4[C@@]5(C)CC[C@H](O[C@@H]6O[C@H](C(=O)O)[C@@H](O[C@@H]7O[C@H](CO)[C@@H](O)[C@H](O)[C@H]7O)[C@H](O)[C@H]6O[C@@H]6O[C@H](CO)[C@@H](O)[C@H](O)[C@H]6O)[C@](C)(CO)[C@@H]5CC[C@]43C)[C@@H]2CC1(C)C | active
